Compound activity as filed in PubChem BioAssay.
Hits are enriched below; roughly 18% of the tested compounds scored in any of these assays.
TDP1 cell noCPT – qHTS for Inhibitors of human tyrosyl-DNA phosphodiesterase 1 (TDP1): qHTS in cells in absence of CPT | actives 15% (n = 420,000) | Potency, µM (highest dose often 46.2 µM), most hits filed as inhibitors | DT40 Tdp1-/- hTDP1 cells, no CPT, ATP luminescence, 48 h | AID 686978, 2013; further: nearly all actives have a fitted effect of over 55% in size
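Luminescent ATP content (CellTiter-Glo) served as the growth readout. Knockout chicken DT40 cells expressing human TDP1 were exposed to compounds without camptothecin for a minimum 48 hr at 37 °C.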
TGFb SMAD3 inh – blocks TGF-b signaling | HepG2 CAGA-GFP TGF-b/SMAD3 reporter, GFP fluorescence, 18 h; TGF-beta stimulated, 500 pg/mL final | Potency, µM (doses to about 46.1 µM), hits mostly inhibitors | actives 1.2% (n = 410,000) | AID 588855; further: nearly all actives have a fitted effect of over 65% in size
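Per well, imaged GFP fluorescence of HEPG2 CAGA-GFP cells gives the signal; cells get compound, then TGF-beta (500 pg/mL final), 18 h at 37 degrees C; %Activity versus -TGF-beta and +DMSO controls.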
DT40 TDP1 CPT – growth inhibition of DT40 Tdp1-/-;hTDP1 cells with camptothecin (screen for TDP1 inhibitors); Potency, µM (doses to about 46.2 µM), most hits filed as inhibitors; actives 12% (n = 420,000); chicken DT40 Tdp1-/-;hTDP1 cells + 20 nM CPT, ATP luminescence, 48 h; AID 686979; further: nearly all actives have a fitted effect of over 55% in size
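Cell growth measured by CellTiter-Glo luminescence after a minimum 48 h, 37 C compound exposure with 20 nM CPT in Tdp1-knockout DT40 cells stably expressing hTDP1, seeded 400/well; qHTS titration format.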
TDP1 block – TDP1 (human) enzyme inhibition; Q9NUW8; recombinant TDP1, AlphaScreen DNA substrate cleavage; Potency, µM (top dose mostly 130 µM), actives largely listed as inhibitors; actives 0.28% (n = 350,000); AID 485290; further: nearly all actives have a fitted effect of over 40% in size
Target sequence (Q9NUW8 whole entry, looked up): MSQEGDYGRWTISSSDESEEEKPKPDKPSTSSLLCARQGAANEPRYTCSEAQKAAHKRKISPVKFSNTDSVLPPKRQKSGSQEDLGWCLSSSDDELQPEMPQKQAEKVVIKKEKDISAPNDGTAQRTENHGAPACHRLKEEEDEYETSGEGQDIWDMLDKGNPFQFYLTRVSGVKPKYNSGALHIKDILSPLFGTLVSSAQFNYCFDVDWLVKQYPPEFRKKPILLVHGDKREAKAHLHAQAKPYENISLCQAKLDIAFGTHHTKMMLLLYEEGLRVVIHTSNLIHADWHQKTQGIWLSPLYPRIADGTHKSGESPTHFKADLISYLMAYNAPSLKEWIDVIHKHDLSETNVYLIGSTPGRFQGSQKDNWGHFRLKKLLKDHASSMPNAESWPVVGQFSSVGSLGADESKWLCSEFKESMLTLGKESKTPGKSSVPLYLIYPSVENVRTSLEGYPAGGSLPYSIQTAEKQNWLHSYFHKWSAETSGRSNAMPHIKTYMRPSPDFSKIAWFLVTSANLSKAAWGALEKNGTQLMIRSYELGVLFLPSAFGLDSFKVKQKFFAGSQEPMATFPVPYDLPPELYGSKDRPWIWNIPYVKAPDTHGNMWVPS
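Tdp1 1 nM final; 15 min RT w/ cpd; substrate 15 nM, 5 min; beads 10 ug/ml, 10 min; AlphaScreen read. Neg ctrl: no enzyme.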
HepG2 viability – kills HepG2 cells in TGF-b inhibitor counter-screen. HepG2 CAGA-GFP viability, ATP luminescence, 18 h. Potency, µM (top dose mostly 46.1 µM), actives largely listed as cytotoxic. actives 0.76% (n = 410,000). AID 588856
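HepG2 CAGA-GFP cells (1000/well, DMEM with 1% FBS) received compound, then TGF-beta at 500 pg/mL final, and were incubated 18 hours at 37 degrees C. Viability was read by CellTiter-Glo luminescence. Media-only wells were set as complete cell-killing and DMSO as no toxicity.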
IL1B secr inh – inhibitors of inflammasome signaling (IL-1 beta secretion) | THP-1 LPS/ATP IL-1B secretion, AlphaLISA, 16 h; stronger effect = lower value | activity change, % at 57.5 µM | actives 4.7% (n = 360,000) | AID 743279; in the data active means activity change below about -50%; inconclusive means mostly about -30% to -49%
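Secreted IL-1B measured by AlphaLISA bead assay after 16 h compound exposure of THP-1 cells; compounds (final up to 57.5 uM) added 1 h before LPS (250 ng/mL) and ATP (1.25 mM) stimulation; lower signal means less secretion.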
Numbers stand for hits; – = inactive; ? = inconclusive; · = no result given; [ ] = another dose, or the depositor's remark. Unless noted, the call rests on the fitted dose curve; in most records, active means well fitted curve in the direction sought with a large enough effect; inconclusive means small, poorly fitted or top-dose-only effect, or another doubt; inactive means no such curve, though single readings can be large; an effect the other way counts as inactive or inconclusive.

SMILES | TDP1 cell noCPT | TGFb SMAD3 inh | DT40 TDP1 CPT | TDP1 block | HepG2 viability | IL1B secr inh
COCCn1c(-c2ccccc2)nc2oc3cc(OC)ccc3c(=O)c2c1=O | – | – | – | – | – | –
COc1ccc(OCC2c3cc(OC)c(OC)cc3CCN2C(=O)c2c(F)cccc2F)cc1 (stereo not drawn) | ? | – | – | – | – | ·
Cc1ccc(-n2c(SCCC(C)C)nc3sc4c(c3c2=O)CC(C)(C)OC4)cc1 | – | – | – | · | – | ·
CCn1c(=O)c2sccc2n2c(CCC(=O)N3CCN(c4ccc(C(C)=O)cc4)CC3)nnc12 | – | – | – | – | – | ·
O=[N+]([O-])c1cccc(/C=N/Nc2nc(N3CCOCC3)nc(N3CCOCC3)n2)c1 | ? | – | – | – | – | –
CCCCCn1c(=O)[nH]c2cc(C(=O)NCc3ccc(C)cc3)ccc2c1=O | – | – | – | – | – | ·
N#Cc1c(F)cccc1N1CCN(Cc2ccc3c(c2)OCO3)CC1 | ? | – | 16µM | –[0.0935 µM] | – | –
CC1CCCC(N2C(=O)NC(NC(=O)c3ccco3)(C(F)(F)F)C2=O)C1C (stereo not drawn) | – | – | ? | – | – | –
CCOc1ccc(NC(=O)NC(C)CC)cc1 (stereo not drawn) | 18µM | – | ? | – | – | –
CN(C)c1nc2cc(Cl)ccc2cc1CN(Cc1ccc2c(c1)OCO2)C(=O)c1ccoc1 | – | · | –[9.04 µM] | · | · | ·
CC(C)N(C)C1CCN(S(=O)(=O)c2ccc3[nH]c(=O)ccc3c2)CC1 | – | – | – | – | – | ·
BrC(/C=N/N1CCN(Cc2ccccc2)CC1)=C/c1ccccc1 | 6.51µM | ? | 13µM | – | – | -81.5
O=C(CSc1nc2c([nH]c3ccccc32)c(=O)n1-c1ccccc1F)Nc1ccccc1C(F)(F)F | 20.6µM | ? | 16.4µM | – | – | ·
Clc1ccc(OCCN2CCN(c3ncnc4sccc34)CC2)cc1 | 0.58µM | – | 0.58µM | – | – | –
O=C(CCC(=O)c1ccc(Br)cc1)Nc1cccnc1 | – | – | – | – | – | –
Cc1c(C(=O)N(C)Cc2nccs2)sc2ncnc(NCC3CCCO3)c12 (stereo not drawn) | ? | · | – | · | · | ·
CCC(C)(C(=O)NC1CCCC1)N(Cc1cccs1)C(=O)c1ccc2c(c1)OCO2 (stereo not drawn) | 21µM | – | 18µM | – | – | –
COc1ccc(C(=O)Nc2cccc(S(=O)(=O)NC3=NCCCCC3)c2)cc1 | – | – | – | – | – | –
CCc1cc(-c2n[nH]c(C)c2-c2nc3ccccc3n2C)c(O)c(CN2CCN(C)CC2)c1O | – | – | – | – | – | –
O=C(NCCc1ccccc1)c1nc(-c2ccc(Cl)cc2)n2c1CCCCC2 | 10µM | ? | 12µM | – | – | ·
Cc1nn(Cc2ccccc2)c2sc(C(=O)N3CCN(Cc4ccc5c(c4)OCO5)CC3)cc12 | ? | ? | 16µM | – | – | ?
Cc1ccc(N(C(=O)c2nsc(Cl)c2Cl)C(C(=O)NC2CCCC2)c2ccc(O)cc2)cc1C (stereo not drawn) | ? | ? | ? | – | – | -65
O=[N+]([O-])c1ccc(C2Nc3cccc4cccc(c34)N2)cc1 | – | – | – | – | – | –
Cc1cccc(C(O)c2cnc(C)n2Cc2ccccc2)c1 (stereo not drawn) | 18µM | – | ? | · | – | –
COc1ccc(OCC(=O)Nc2ccc(OC)c(S(=O)(=O)N3CCCCC3)c2)cc1 | 11.6µM | – | 14.6µM | – | – | –
COc1cc(-c2nc3ccccn3c2/N=C/c2cc(OC)c(O)cc2Cl)ccc1O | – | – | – | – | – | –
COC(=O)c1sccc1NS(=O)(=O)c1ccccc1 | – | – | ? | – | – | –
O=C(COCCOCCOCC(=O)Nc1c(I)cc(I)c(C(=O)O)c1I)Nc1c(I)cc(I)c(C(=O)O)c1I | – | · | – | · | · | ·
COC(=O)[C@@]12CCCCN1[C@H](c1ccc(-c3ccc(F)cc3)cc1)[C@@H]1C(=O)N(C)C(=O)[C@@H]12 | 13µM | ? | 21µM | – | – | –
